Records with an inconclusive call do not appear. Values without a mark were called inactive. Active and inactive are the calls of the source. The call rests on the fitted dose curve; in most records, active means well fitted curve in the direction sought with a large enough effect; inconclusive means small, poorly fitted or top-dose-only effect, or another doubt; inactive means no such curve, though single readings can be large; an effect the other way counts as inactive or inconclusive.
Experiments:
HeLa = assay: Primary qHTS to identify gynecologic anti-cancer compounds using libraries of approved drugs and bioactive compounds (AID 1345084); conditions: Gynecologic cancer cell panel viability, ATPlite luminescence, 48 h; series mostly up to 57.5 µM; further: nearly all actives have a fitted effect of over 55% in size
Outline: (§1)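 In this quantitative HTS, cell killing is estimated from loss of ATP-dependent luciferase light. Cells see five compound concentrations over a 48 h exposure.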

PA-1 = assay: as above; conditions: Gynecologic cancer cell panel viability, ATPlite luminescence, 48 h; series mostly up to 57.5 µM
Outline: as §1

Tov-21-G = assay: as above; conditions: Gynecologic cancer cell panel viability, ATPlite luminescence, 48 h; series mostly up to 57.5 µM
Outline: as §1

SKOV3 = assay: as above; conditions: Gynecologic cancer cell panel viability, ATPlite luminescence, 48 h; series mostly up to 57.5 µM
Outline: as §1

Tov112D = assay: as above; conditions: Gynecologic cancer cell panel viability, ATPlite luminescence, 48 h; series mostly up to 57.5 µM
Outline: as §1

Hek293T = assay: as above; conditions: Gynecologic cancer cell panel viability, ATPlite luminescence, 48 h, control line for the selectivity index; series mostly up to 57.5 µM
Outline: as §1

OV90 = assay: as above; conditions: Gynecologic cancer cell panel viability, ATPlite luminescence, 48 h; series mostly up to 57.5 µM
Outline: as §1

[1] = qHTS assay to identify inhibitors of the type 1 interferon - major histocompatibility complex class I in skeletal muscle: Counter screen cell viability and HiBit confirmation (AID 1347412); conditions: iHSKM muscle cells + IFN-b, HiBiT or CellTiter-Glo, 24 h; for Potency: HiBiT; on all read-outs here: nearly all actives have a fitted effect of over 60% in size
Outline: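 HLA-B*08:01–HiBiT knock-in immortalized human myoblasts (C25cl48) stimulated with 4.0 ng/ml human IFN-beta and dosed with compound in a 12-point 1:3 titration (top final 46 uM). After 24 hrs at 37 C, HiBiT lytic luminescence or CellTiter Glo ATP read out.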

JEG-3 = assay: Primary qHTS to identify gynecologic anti-cancer compounds using libraries of approved drugs and bioactive compounds (AID 1345084); conditions: Gynecologic cancer cell panel viability, ATPlite luminescence, 48 h; series mostly up to 57.5 µM; further: nearly all actives have a fitted effect of over 55% in size
Outline: as §1

[2] = Drug repurposing screens with cells derived from glioblastoma tumor samples (AID 1345199); conditions: GBM patient neurospheres viability, ATP luminescence, 48 h; further: nearly all actives have a fitted effect of over 40% in size
Outline: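 Primary testing used CD133+ neurospheres from four GBM patients, seven concentrations, 48 h exposure and ATP-based viability; confirmation added three slower-growing patient lines.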

[3] = at 46.1 µM (top of the series), tumour line C
[4] = at 45.9 µM (top of the series), tumour line B
On the % scale 0 is the no-effect control and ±100 the full control effect; potency means the concentration at half of the fitted maximal effect.

For `CCCc1cc(C)[nH]c(=O)c1CNC(=O)c1cc(-c2ccnc(N3CCN(C)CC3)c2)cc2c1cnn2C(C)C`, the Potency (HeLa) was 35.5 µM (active), the Potency (PA-1) was 25.1 µM (active) and the Potency (Tov-21-G) was 31.6 µM (active).

For `O=C(c1ccccc1)c1c(O)cc(O)cc1O[C@@H]1O[C@H](CO)[C@@H](O)[C@H](O)[C@H]1O`, the Potency (PA-1) was 11.2 µM (active), the Potency (SKOV3) was “inactive” and the Potency (Tov112D) was 11.2 µM (active).

For `CC(C)=CCCC1(C)/C=C/C(OC(=O)C=C(C)C)C(C)(O)/C=C/C(=O)/C(CO)=C\C1` (configuration not stated), the Potency (Hek293T) was 8.91 µM (active).

For `COC(=O)C1=CO[C@@H](O[C@@H]2O[C@H](CO)[C@@H](O)[C@H](O)[C@H]2O)[C@H]2[C@@H]1C=C[C@]21C=C([C@H](C)OC(=O)/C=C/c2ccc(O)cc2)C(=O)O1`, the Potency (OV90) was “inactive”, the Potency (PA-1) was 12.6 µM (active) and the Potency (SKOV3) was 8.91 µM (active).

In the case of `O=C(NC1CCN(CCCCC2(C(=O)NCC(F)(F)F)c3ccccc3-c3ccccc32)CC1)c1ccccc1-c1ccc(C(F)(F)F)cc1`, the Potency (PA-1) is reported as 31.6 µM (active).

With `Cc1ccc(C(=O)Nc2ccc(CN3CCN(C)CC3)c(C(F)(F)F)c2)cc1C#Cc1cnc2[nH]ncc2c1` the Potency (OV90) was 3.16 µM (active) and the Potency [1] was 0.394 µM (active).

With `COC(=O)N1CCC(n2ncc3c(N4CCOCC4)nc(-c4ccc(NC(=O)NC5CC5)cc4)nc32)CC1` the Potency (Hek293T) was 0.631 µM (active), the Potency (JEG-3) was “inactive” and the Potency (OV90) was 0.501 µM (active). For the same molecule, the Potency (PA-1) was 1.41 µM (active).

In the case of `CC(=O)O[C@H]1[C@H](O)C[C@@]2(C)C(CC[C@]3(C)C2CC=C2C4CC(C)(C)CC[C@]4(C(=O)O)CC[C@]23C)C1(C)C` (some centres not stated), the Potency (OV90) is reported as “inactive” and the Potency (SKOV3) is reported as 11.2 µM (active).

In the case of `O=C1Nc2nc(-c3c(O)cccc3OCC3CC3)cc([C@@H]3CCCNC3)c2CO1`, the Potency (HeLa) is reported as “inactive”, the Potency (JEG-3) is reported as “inactive” and the Potency (Tov-21-G) is reported as 14.1 µM (active). The Potency (Tov112D) was 22.4 µM (active), the Potency [1] was 7.01 µM (active) and the activity change, negative = inhibition ([1]; Viability, at 45.9 µM (top of the series)) was -25%.

In the case of `COc1cc(NC(=O)c2cccc(-n3cc(NC(=O)Nc4cccc(C)c4)cn3)c2)cc(OC)c1OC`, the Potency (OV90) is reported as “inactive” and the Potency (PA-1) is reported as “inactive”.

With `C/C1=C\CCC2=CC(OC2=O)C(C)(C)/C=C/C1=O` (configuration not stated) the Potency (HeLa) was “inactive”, the Potency (PA-1) was 31.6 µM (active) and the Potency (Tov112D) was “inactive”.

With `O=C(Nc1ccc(N2C(=O)[C@@H]3[C@H](C2=O)[C@@H]2C=C[C@H]3C2)c(Cl)c1)c1ccccn1` the Potency (HeLa) was “inactive” and the Potency (Tov112D) was “inactive”.

For `CC[C@@H](C)Nc1cc(C(=O)NC2CC3CCC(C2)N3c2ccc(C(=O)C3CC3)cn2)c(C)cc1C(N)=O` (some centres not stated), the Potency (OV90) was 0.316 µM (active), the Potency (PA-1) was 0.355 µM (active) and the Potency (Tov-21-G) was 0.398 µM (active).

For `COc1cc(O)c2c(c1)C1OC1C[C@H](O)[C@H](O)C(=O)/C=C\C[C@H](C)OC2=O` (some centres not stated), the Potency (HeLa) was “inactive”, the Potency (SKOV3) was “inactive” and the Potency (Tov-21-G) was 17.8 µM (active).

For `CC(O)(C(=O)O)C1CCC2(C)C1CCC1(C)C2CCC2C3(C)CCC(O)C(C)(COC4OC(CO)C(O)C(O)C4O)C3CCC21C` (configuration not stated), the Potency (Hek293T) was 10 µM (active) and the Potency (Tov112D) was 8.91 µM (active).

With `COCc1c(Cl)ccc2c1CC[C@H]2c1ncc[nH]1` the Potency (OV90) was “inactive” and the Potency (Tov-21-G) was 10 µM (active).

In the case of `COc1ccc(-c2cc3onc(-c4ccncc4)c3c(=O)n2C)cc1`, the Potency (PA-1) is reported as “inactive”, the Potency (SKOV3) is reported as 1.78 µM (active) and the Potency (Tov-21-G) is reported as “inactive”.

For `C=CS(=O)(=O)NC1CCN(C(=O)CNc2cc(I)c(Cl)cc2OC)CC1`, the Potency (JEG-3) was “inactive”, the Potency (PA-1) was 10 µM (active) and the Potency (SKOV3) was “inactive”.

For `CCN1CCN(Cc2ccc(NC(=O)c3ccc(C)c(Oc4ncnc5[nH]c(C)cc45)c3)cc2C(F)(F)F)CC1`, the Potency (PA-1) was 31.6 µM (active) and the Potency (Tov-21-G) was 11.2 µM (active).

In the case of `COc1ccc(CCc2nc3c(C)c(-c4c(C)noc4C)c(C)cc3n2CCN2CCOCC2)cc1`, the Potency (HeLa) is reported as “inactive” and the Potency (OV90) is reported as “inactive”.

In the case of `Oc1ccc(-c2cnc3ccc(NCc4ccco4)nn23)cc1`, the Potency (JEG-3) is reported as “inactive”, the Potency (OV90) is reported as “inactive” and the Potency (PA-1) is reported as 28.2 µM (active). For the same molecule, the Potency (SKOV3) was 14.1 µM (active).

For `C=CC(=O)N1CCC[C@@H](n2nc(-c3cccc(C(=O)Nc4ccc(C(C)C)c(C)c4)c3)c3c(N)ncnc32)C1`, the Potency (Hek293T) was “inactive”, the Potency (JEG-3) was “inactive” and the Potency (PA-1) was “inactive”. For the same molecule, the Potency (Tov-21-G) was 14.1 µM (active).

For `C=C1C(=O)O[C@@H]2C3=C(C)CCC[C@]3(C)CC[C@@]12O`, the Potency (HeLa) was “inactive”, the Potency (JEG-3) was “inactive” and the Potency (SKOV3) was “inactive”.

In the case of `O=C(Nc1cccc(C(F)(F)F)c1)Nc1ccc(Br)cc1-c1nn[nH]n1`, the Potency (JEG-3) is reported as “inactive”.

For `N#CC(CCCN1CCC(O)(c2ccc(Cl)cc2)CC1)(c1ccccc1)c1ccccc1`, the Potency (Hek293T) was “inactive”, the Potency (JEG-3) was “inactive” and the Potency (OV90) was 15.8 µM (active). The Potency (PA-1) was “inactive” and the Potency (Tov-21-G) was “inactive”.

In the case of `C=C1C(=O)O[C@H]2/C=C(/C)[C@@H](OC(C)=O)C/C=C(\C)C[C@@H](OC(=O)/C(=C/C)COC(=O)/C(=C/C)CO)[C@@H]12`, the Potency (HeLa) is reported as “inactive”, the Potency (OV90) is reported as “inactive” and the Potency (Tov-21-G) is reported as 8.91 µM (active).

With `C=C1[C@@H](OC(C)=O)CC[C@@]2(C)[C@@H](OC(C)=O)[C@H](OC(C)=O)C3=C(C)C[C@H](OC(=O)C(C)CC)[C@@H]([C@@H](OC(C)=O)[C@H]12)C3(C)C` (some centres not stated) the Potency (OV90) was “inactive”.

For `O=C(Nc1cccc2cccnc12)c1ccc(N2C(=O)[C@@H]3C4C=CC(C4)[C@@H]3C2=O)cc1`, the Potency (JEG-3) was 31.6 µM (active) and the Potency (Tov-21-G) was 31.6 µM (active).

With `COc1cc(CCC2=NN=C(NC(=O)c3ccc(N4C[C@@H](C)N[C@@H](C)C4)cc3)C2)cc(OC)c1` the Potency (HeLa) was 20 µM (active), the Potency (SKOV3) was 12.6 µM (active) and the Potency (Tov-21-G) was 22.4 µM (active).

For `CCCOc1ccc2nc(NC(=O)OC)sc2c1`, the activity, negative = cell killing [2, 3] was -26.8%, the Potency ([2]; tumour line A) was 8.91 µM (active) and the Potency ([2]; tumour line D) was 10 µM (active).

`O=C[C@H](O)[C@@H](O)[C@H](O)[C@H](O)CO` showed an activity, negative = cell killing [2, 4] of -4.49%, an activity, negative = cell killing ([2]; at 45.9 µM (top of the series), tumour line D) of -7.76% and an activity, negative = cell killing [2, 3] of 7.35%.

In the case of `CC(=O)O[C@H]1CC[C@@]2(C)C(=CC[C@@H]3[C@@H]2CC[C@]2(C)C(c4cccnc4)=CC[C@@H]32)C1`, the activity, negative = cell killing [2, 4] is reported as -19.3%, the activity, negative = cell killing [2, 3] is reported as -13.1% and the Potency ([2]; tumour line A) is reported as 11.2 µM (active).
